“And” between values parts separate entries of the source, which are not always exact repeats. Equal entries are not always repeated. Inconclusive results are not listed. For some assays here: Results with a measured potency or affinity are listed apart. The source made the active and inactive calls. Cut-off read from the data, not from the text of the source, unless noted: active = parasite load remaining mostly below about 12% (no sharp cut-off); inactive = mostly above about 10%.

For orientation: inhibition means the drop in the measured response relative to a control, in per cent. Broadly, the viability is a read-out of living cells in per cent, often relative to untreated cells.

Assay [1] concerns the target ATP-dependent translocase ABCB1 (Homo sapiens) (UniProt P08183). In words: P-glycoprotein substrate transport blockade – cell-based (AID 377; in the data active = fluorescence slope change above about 50%). The settings on record: MDR1-expressing cells, fluorescent substrate accumulation slope; stronger effect = higher value; concentration not given here.
Assay [2] is described as follows: compounds altering circadian rhythm period length – cell-based, LOPAC library, luminescence reporter (AID 2774; call rule not given here;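 note: values are relative to mean of DMSO wells on each plate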). The settings on record: circadian reporter cells, at 7 µM, actives lie on both sides.
Assay [3] can be described thus: compounds altering viability of human ES cells (AID 493140; call rule not given here;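 note: cells exposed to compounds for four days before counting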). The settings on record: human embryonic stem cell survival screen; stronger effect = higher value.
Assay [4] deals with Hepatitis C virus NS3 helicase. In words: blockers of NS3h binding to ssDNA – biochemical, fluorescence polarization, LOPAC1280 library, primary screen (AID 687035; in the data active = inhibition above about 37%). The settings on record: Purified HCV NS3 helicase, Cy5-dT15 ssDNA binding fluorescence polarization; stronger effect = higher value; concentration not given here. A general note: Fluorescence polarisation rises when a labelled molecule tumbles more slowly, as on binding a larger partner.

The nature of assay [5]: compounds altering Cy5-DNA-NS3h complex signal – biochemical, LOPAC1280, artefact control for HCV NS3 helicase inhibitor project (AID 687037; call rule not given here). The settings on record: Cy5-DNA-NS3h complex fluorescence interference counterscreen. (Counterscreens check selectivity or assay interference.)
Assay [6] addresses 6-phosphogluconate dehydrogenase, decarboxylating (Homo sapiens) (UniProt P52209). In words: inhibition of human phosphogluconate dehydrogenase – biochemical, recombinant enzyme, NADPH absorbance, primary screen (AID 1159550;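 active = at least 20% inhibition of 6-phosphogluconate dehydrogenase activity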). The settings on record: recombinant 6PGD, NADPH absorbance 341 nm; at 10 µM; stronger effect = higher value.
Assay [7] can be described thus: EMT-state selective cytotoxicity in co-culture – imaging, PC-3E GFP, TEM4-18 mCherry, primary screen (AID 1345086;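 active = compounds killing one labelled cell type while sparing the other, by normalised counts and ratio limits, not self-fluorescent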;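 for all read-outs here: cells exposed to compound for 72 h before imaging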;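 for red/green cell ratio (normalised): normalised mesenchymal count divided by normalised epithelial count so high means epithelial killing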). The settings on record: PC-3E GFP / TEM4-18 mCherry co-culture, imaging cell counts, at 1 µM; for red/green cell ratio (normalised): actives lie on both sides, counts scaled to control wells, 1 = unselective.
A short description of assay [8]: blockers of cellular phospholipid synthesis – cell-based, LOPAC library, screen 4, primary screen (AID 1347384; call rule not given here). The settings on record: animal cells, phospholipid biosynthesis inhibition screen; at 10 µM.
The nature of assay [9]: MELAS cybrid and Rieske KO viability enhancers – cell-based, MELAS cybrids, Rieske KO mouse fibroblasts, CellTiter-Glo, primary screen (AID 1508586;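 active = mean z-score across replicates of 1.96 or higher in either the MELAS or the Rieske mutant cell line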;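 note: z relative to plate mean and SD of compound and empty wells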). The settings on record: low glucose. In general terms: ATP-based viability assays read luminescence as a measure of living cells.
The target in assay [10] is NAD(+) hydrolase SARM1 (Homo sapiens) (UniProt Q6SZW1). The experiment in a line: blocking NAD cleavage by SARM1 SAM-TIR – cell lysate, NAD-Glo luminescence (AID 1508614;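 active = compound whose remaining NAD level is above about 45 nM, limit read from the data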;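 note: higher remaining NAD means stronger inhibition of SARM1 NADase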). The settings on record: SAM-TIR HEK293T lysate NADase, at 1 µM, stronger effect = higher value.
NAD(+) hydrolase SARM1 (Homo sapiens), sequence (Q6SZW1 whole entry, looked up, the tested form may be a part): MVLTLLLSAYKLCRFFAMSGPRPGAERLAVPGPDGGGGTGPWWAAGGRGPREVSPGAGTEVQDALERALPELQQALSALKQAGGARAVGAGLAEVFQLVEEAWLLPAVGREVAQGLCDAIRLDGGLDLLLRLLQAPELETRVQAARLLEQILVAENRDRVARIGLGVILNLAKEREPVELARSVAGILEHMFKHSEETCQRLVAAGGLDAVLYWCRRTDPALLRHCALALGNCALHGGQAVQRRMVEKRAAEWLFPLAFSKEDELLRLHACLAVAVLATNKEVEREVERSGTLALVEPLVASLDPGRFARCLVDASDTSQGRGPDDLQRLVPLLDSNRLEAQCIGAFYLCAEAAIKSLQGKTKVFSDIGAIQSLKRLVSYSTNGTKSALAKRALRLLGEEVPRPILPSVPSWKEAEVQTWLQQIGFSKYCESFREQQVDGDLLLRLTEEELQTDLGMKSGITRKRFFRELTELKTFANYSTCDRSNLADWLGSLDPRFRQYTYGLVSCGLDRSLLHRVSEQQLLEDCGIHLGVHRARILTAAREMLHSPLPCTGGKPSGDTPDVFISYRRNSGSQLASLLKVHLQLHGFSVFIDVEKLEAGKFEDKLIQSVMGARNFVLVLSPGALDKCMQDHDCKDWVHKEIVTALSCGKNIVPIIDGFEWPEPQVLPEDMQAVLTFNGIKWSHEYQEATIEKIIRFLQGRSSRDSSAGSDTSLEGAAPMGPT
The target of assay [11] is Mitogen-activated protein kinase 7 (Homo sapiens) (UniProt Q13164). In words: Gal4-ERK5 driven luciferase induction – cell-based, HTS, primary screen (AID 1508626;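 active = luciferase signal above three times the same-plate solvent-only control wells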;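 note: luciferase driven by Gal4-ERK5 fusion binding five Gal4 sites before minimal TATA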). The settings on record: HeLa Gal4-ERK5 transactivation, 18 h, at 5 µM, stronger effect = higher value.
Mitogen-activated protein kinase 7 (Homo sapiens), sequence (Q13164 whole entry, looked up, the tested form may be a part): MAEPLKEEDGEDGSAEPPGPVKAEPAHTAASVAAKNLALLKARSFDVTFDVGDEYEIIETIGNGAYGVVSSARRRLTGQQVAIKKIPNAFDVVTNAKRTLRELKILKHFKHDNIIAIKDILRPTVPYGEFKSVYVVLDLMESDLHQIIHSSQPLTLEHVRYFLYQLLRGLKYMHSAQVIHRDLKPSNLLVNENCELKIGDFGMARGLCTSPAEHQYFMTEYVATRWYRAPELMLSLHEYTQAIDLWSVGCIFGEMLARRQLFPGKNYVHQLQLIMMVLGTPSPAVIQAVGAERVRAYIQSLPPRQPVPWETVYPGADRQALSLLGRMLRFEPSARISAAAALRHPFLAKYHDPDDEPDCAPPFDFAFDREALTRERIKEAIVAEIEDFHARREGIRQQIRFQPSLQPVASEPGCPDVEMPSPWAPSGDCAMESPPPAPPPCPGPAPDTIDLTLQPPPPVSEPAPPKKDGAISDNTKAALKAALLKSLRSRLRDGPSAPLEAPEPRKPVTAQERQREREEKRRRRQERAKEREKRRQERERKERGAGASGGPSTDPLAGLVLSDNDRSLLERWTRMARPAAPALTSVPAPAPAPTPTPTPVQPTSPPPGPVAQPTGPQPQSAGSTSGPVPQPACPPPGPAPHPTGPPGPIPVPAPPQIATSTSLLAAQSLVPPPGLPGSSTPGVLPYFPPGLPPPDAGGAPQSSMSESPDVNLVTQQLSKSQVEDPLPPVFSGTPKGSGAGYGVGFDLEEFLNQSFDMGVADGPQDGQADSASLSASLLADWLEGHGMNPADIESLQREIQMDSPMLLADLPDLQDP
Assay [12] is described as follows: galactose survival enhancers in mitochondrial complex I cybrids – cell-based, galactose medium, ATP luminescence, primary screen (AID 1645843;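 active = z-score of at least 1.8 in each of two replicates, scored against plate mean and spread of sample wells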;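 note: positive z means more ATP and so rescue of galactose-driven cybrid death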). The settings on record: complex I mutant cybrid cells, 72 h, stronger effect = higher value.
A short description of assay [13]: P. berghei load reduction in hepatocytes – cell-based, HepG2, luciferase luminescence, HepG2 viability, primary screen (AID 624349).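 Note: 100% = mean of DMSO negative control wells on the same plate.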 The settings on record: P. berghei liver stage in HepG2, luciferase luminescence, concentration not given here; parasite load remaining: stronger effect = lower value; viability: measured here: HepG2 viability without parasites.
Assay [14] can be described thus: viability loss with induced miR-34 in A549 – imaging, A549 dox-inducible miR-34, nuclei and caspase counts, primary screen (AID 1347080;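 active = compounds whose cell count with miR-34 switched on is under 0.7 times the count with it off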). The settings on record: A549 miR-34 inducible, Hoechst nuclei count, 48 h.
Assay [15] can be described thus: blockers of polyQ-driven CASP3 activation – cell-based (AID 1583). The settings on record: polyglutamine-induced caspase-3 activation, cell assay; stronger effect = higher value;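 tested at 10 µM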.
A short description of assay [16]: yeast 75Q aggregation reduction – 75Q-TubU reporter (AID 1593). The settings on record: Yeast 75Q polyglutamine aggregation reporter.
Assay [17] in a line: restoration of touch response, mutant HTT neurons – whole organism, C. elegans mechanosensory neurons, N-terminal huntingtin (AID 1599). The settings on record: C. elegans polyQ-huntingtin mechanosensory neurons, stronger effect = higher value.
Assay [18] can be described thus: blockers of cytochrome c efflux from mitochondria – biochemical, purified mitochondria (AID 1603).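 Note: mouse liver mitochondria challenged with calcium chloride; signal normalized to the plate average as 100%.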 The settings on record: stronger effect = lower value.
A short description of assay [19]: polyglutamine aggregate formation blockers (AID 1604). The settings on record: polyglutamine-induced protein aggregation inhibition assay; stronger effect = higher value; tested at 2.5 µM.
A short description of assay [20]: glutamate transport activators, MN-1 cells, MN-1 cell line (AID 1612).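 Note: tested at 1 µM final; 0% = mean of DMSO vehicle wells on each plate; positive means more glutamate uptake than control and negative means less.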 The settings on record: MN-1 motor neuron cells, stronger effect = higher value.
Assay [21] is described as follows: GFP-Q80 aggregate reduction, neuronal-like cells, cell-based, NGF-treated PC12, GFPQ80 (AID 1614).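 Note: lower means fewer inclusions and 0 means no inclusions at all.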 The settings on record: PC12 NGF-treated GFP-polyQ80 inclusion reduction.
The nature of assay [22]: 75Q-TubH aggregate inhibition, S. cerevisiae, yeast (AID 1616). The settings on record: S. cerevisiae 75Q-TubH polyglutamine aggregation suppression; stronger effect = higher value.
[23] abbreviates: measured here: epithelial PC-3E GFP cell survival.
[24] abbreviates: measured here: mesenchymal TEM4-18 mCherry cell survival.
[25] abbreviates: stronger effect = lower value, cell number ratio, induced over uninduced.
The mark [26] stands for this setting: measured here: relative caspase fold change +Dox/-Dox.
Setting [27] is: measured here: total cells with miR-34 induction, stronger effect = lower value.
[28] abbreviates: measured here: total cells without miR-34 induction.

6-phosphogluconate dehydrogenase, decarboxylating (Homo sapiens), sequence (P52209 whole entry, looked up): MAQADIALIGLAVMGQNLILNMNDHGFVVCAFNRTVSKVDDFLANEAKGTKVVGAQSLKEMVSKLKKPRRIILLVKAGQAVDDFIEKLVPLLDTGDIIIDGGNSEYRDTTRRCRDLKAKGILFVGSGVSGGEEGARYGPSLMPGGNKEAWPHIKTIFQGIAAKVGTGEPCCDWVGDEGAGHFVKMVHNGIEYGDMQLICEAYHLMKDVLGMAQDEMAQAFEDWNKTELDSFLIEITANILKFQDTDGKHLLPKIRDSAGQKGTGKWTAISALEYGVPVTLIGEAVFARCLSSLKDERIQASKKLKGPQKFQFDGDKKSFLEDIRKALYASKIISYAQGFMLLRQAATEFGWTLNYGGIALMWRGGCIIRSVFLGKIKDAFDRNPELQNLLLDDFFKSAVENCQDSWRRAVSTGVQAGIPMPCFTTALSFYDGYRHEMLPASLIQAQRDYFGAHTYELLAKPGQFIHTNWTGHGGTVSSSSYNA
ATP-dependent translocase ABCB1 (Homo sapiens), sequence (P08183 whole entry, looked up): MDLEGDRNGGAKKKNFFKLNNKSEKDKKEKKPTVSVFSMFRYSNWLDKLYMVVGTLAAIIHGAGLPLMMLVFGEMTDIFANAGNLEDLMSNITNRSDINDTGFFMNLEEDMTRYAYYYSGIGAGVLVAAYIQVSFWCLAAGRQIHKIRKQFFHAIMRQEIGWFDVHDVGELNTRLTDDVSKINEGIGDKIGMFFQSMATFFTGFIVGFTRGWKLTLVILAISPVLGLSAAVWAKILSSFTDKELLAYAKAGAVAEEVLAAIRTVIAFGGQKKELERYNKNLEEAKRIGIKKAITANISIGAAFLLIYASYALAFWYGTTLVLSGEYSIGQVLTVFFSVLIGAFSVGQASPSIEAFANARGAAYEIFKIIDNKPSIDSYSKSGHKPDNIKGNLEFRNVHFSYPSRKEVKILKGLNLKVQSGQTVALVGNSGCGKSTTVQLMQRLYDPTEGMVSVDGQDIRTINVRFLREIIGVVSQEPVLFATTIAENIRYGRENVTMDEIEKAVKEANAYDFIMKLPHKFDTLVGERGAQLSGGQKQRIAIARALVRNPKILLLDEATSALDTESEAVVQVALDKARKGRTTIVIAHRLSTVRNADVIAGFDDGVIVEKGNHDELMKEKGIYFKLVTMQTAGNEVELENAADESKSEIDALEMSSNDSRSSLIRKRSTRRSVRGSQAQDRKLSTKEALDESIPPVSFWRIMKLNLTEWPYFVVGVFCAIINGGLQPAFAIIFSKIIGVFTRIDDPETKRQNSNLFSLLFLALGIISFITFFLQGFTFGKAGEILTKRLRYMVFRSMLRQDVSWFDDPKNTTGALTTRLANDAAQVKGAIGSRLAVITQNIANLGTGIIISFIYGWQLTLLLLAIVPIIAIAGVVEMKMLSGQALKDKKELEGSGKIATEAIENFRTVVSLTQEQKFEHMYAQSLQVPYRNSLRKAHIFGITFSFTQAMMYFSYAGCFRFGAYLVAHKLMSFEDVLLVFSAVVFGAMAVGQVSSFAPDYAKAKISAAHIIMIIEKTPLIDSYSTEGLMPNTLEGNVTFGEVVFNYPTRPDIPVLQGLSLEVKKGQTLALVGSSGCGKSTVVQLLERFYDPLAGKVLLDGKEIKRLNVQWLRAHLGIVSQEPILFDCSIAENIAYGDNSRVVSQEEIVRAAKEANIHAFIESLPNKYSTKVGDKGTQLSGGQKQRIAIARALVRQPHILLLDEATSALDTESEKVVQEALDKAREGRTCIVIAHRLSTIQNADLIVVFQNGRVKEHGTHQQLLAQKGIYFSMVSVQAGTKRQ

Consider `CN(C)CCC(c1ccc(Br)cc1)c1ccccn1` (configuration not stated), for which the fluorescence slope change in assay [1] was 54.4% (active). The period change in [2] was 0.005 h (inactive). For the same compound, the survival in assay [3] is 1.08 (inactive). Also, the inhibition in [4] was 0% (inactive); in [6], 5% (inactive). Also, the fluorescence ratio (interference) in [5] is 0.9 (inactive). In [7], the red/green cell ratio (normalised) was 1.05 (inactive). In addition, the normalised cell number was 1.13 in assay [7] (setting [23]) and 1.19 in assay [7] (setting [24]). In [8], the compound was classed as inactive. Further, the z-score is -0.114 (inactive) and -0.273 (inactive) and -0.659 (inactive) in [9] (MELAS cybrid survival, CellTiter-Glo 48 h, stronger effect = higher value); -0.476 and -0.248 and 0.132 in assay [9] (Rieske KO mouse fibroblast survival, CellTiter-Glo 72 h); -0.18 (inactive) and -0.16 (inactive) and 0.035 (inactive) in assay [12]. Further, the remaining NAD in assay [10] is 10 nM (inactive). For the same compound, the luciferase signal in [11] is 48 AU (inactive).
On to `Nc1c2ccccc2nc2ccccc12` (tested in a mixture with another compound), for which the parasite load remaining in [13] was 2.09% (inactive) and 61.1% (inactive). Further, the viability in assay [13] is 97.8% and 80.2%. Moreover, the inhibition in assay [6] is 3.89% (inactive). Besides, in [7], the red/green cell ratio (normalised) is 0.94 (inactive). The results for the normalised cell number in assay [7] (setting [23]) and in [7] (setting [24]) were 1.25 and 1.17, respectively. Besides, the figures for the fold change in [14] (setting [25]) and in [14] (setting [26]) were 1.59 (inactive) and 1.23, respectively. Also, the cell count in assay [14] (setting [27]) was found to be 1530; in assay [14] (setting [28]), 960. In assay [10], the remaining NAD is 10 nM (inactive). The luciferase signal in [11] was 80 AU (inactive).
As for `COc1ccc2cc([C@H](C)CO)ccc2c1`, in assay [13], the parasite load remaining was 184% (inactive) and 65% (inactive). For the same compound, the viability in [13] was 85.1% and 144%. In addition, in assay [6], the inhibition is 2.43% (inactive). Besides, in assay [7], the red/green cell ratio (normalised) was 1.04 (inactive). Also, the figures for the normalised cell number in [7] (setting [23]) and in assay [7] (setting [24]) were 1.15 and 1.2, respectively. Also, the fold change in [14] (setting [25]) was 0.861 (inactive); in [14] (setting [26]), 3.55. The cell count was 11000 in assay [14] (setting [27]) and 12800 in assay [14] (setting [28]). For the same compound, the remaining NAD in assay [10] was 10 nM (inactive). In addition, the luciferase signal in assay [11] is 32 AU (inactive).
As to `C1CNCCN1`, the values for the inhibition in [15] and in assay [6] were 15.3% and 7.35% (inactive), respectively. Moreover, in assay [16], the score worked out at 1.95. In assay [17], this compound registered a rescue above control of -1.97. Also, in [18], the cytochrome c release ratio is 1.16. This compound yielded an inhibition of aggregation in assay [19] of 15.4%. For the same compound, the glutamate uptake change in assay [20] was -12.2%. The compound further came in with an inclusion score in assay [21] of 2. In addition, the aggregation suppression score in assay [22] came to 1.67. Also, in assay [13], the parasite load remaining is 96.9% (inactive) and 59.4% (inactive). Besides, the viability in assay [13] was 74.5% and 108%. For the same compound, the red/green cell ratio (normalised) in assay [7] was 1.22 (inactive). Besides, the normalised cell number is 0.8 in [7] (setting [23]) and 0.98 in [7] (setting [24]). In addition, the figures for the fold change in assay [14] (setting [25]) and in assay [14] (setting [26]) were 0.887 (inactive) and 2.06, respectively. Moreover, the cell count is 11000 in assay [14] (setting [27]) and 12400 in assay [14] (setting [28]). In addition, in [10], the remaining NAD is 10 nM (inactive). In addition, the luciferase signal in assay [11] is 560 AU (inactive).
As to `CC1(C)S[C@@H]2C(N3C(=O)[C@@H](c4ccccc4)NC3(C)C)C(=O)N2[C@H]1C(=O)O` (some centres not stated), the inhibition is 4.02% in assay [15] and -0.481% (inactive) in assay [6]. This compound came in with a score in [16] of 1.26. In assay [17], this compound gave a rescue above control of -1.6. For the same compound, in [18], the cytochrome c release ratio was found to be 0.9. This compound also registered an inhibition of aggregation in [19] of 49.2%. The glutamate uptake change in [20] came to 4.63%. The compound also displayed an inclusion score in assay [21] of 2. This compound gave an aggregation suppression score in [22] of 1.31. Further, in [13], the parasite load remaining was 110% (inactive) and 71.1% (inactive). The viability in [13] was 76.4% and 94.5%. Moreover, in assay [7], the red/green cell ratio (normalised) is 1.14 (inactive). Further, the values for the normalised cell number in assay [7] (setting [23]) and in [7] (setting [24]) were 0.94 and 1.08, respectively. In addition, the fold change in [14] (setting [25]) is 0.886 (inactive); in assay [14] (setting [26]), 0.799. In addition, the results for the cell count in assay [14] (setting [27]) and in assay [14] (setting [28]) were 11200 and 12600, respectively.

Values taken from PubChem BioAssay.
